Assay results published in paper PMC7862700, “An all-to-all approach to the identification of sequence-specific readers for epigenetic DNA modifications on cytosine”.

Assays:
Experiment in all cases: DAPPL (digital affinity profiling via proximity ligation, sequencing); 10 mM Tris-HCl pH 7.5, 50 mM NaCl, 1 mM DTT, 4% glycerol, room temperature, 30 min; GST-TFs on glutathione beads, 16-mer random dsDNA library, 0.1% formaldehyde crosslink after washing; high values mean tight binding
Details in all cases: protein: recombinant; tags: N-terminal GST; dsDNA, one strand shown
FLI1 = molecular target: T1, FLI1 (Homo sapiens, UniProt Q01543 1-452)
T1 sequence: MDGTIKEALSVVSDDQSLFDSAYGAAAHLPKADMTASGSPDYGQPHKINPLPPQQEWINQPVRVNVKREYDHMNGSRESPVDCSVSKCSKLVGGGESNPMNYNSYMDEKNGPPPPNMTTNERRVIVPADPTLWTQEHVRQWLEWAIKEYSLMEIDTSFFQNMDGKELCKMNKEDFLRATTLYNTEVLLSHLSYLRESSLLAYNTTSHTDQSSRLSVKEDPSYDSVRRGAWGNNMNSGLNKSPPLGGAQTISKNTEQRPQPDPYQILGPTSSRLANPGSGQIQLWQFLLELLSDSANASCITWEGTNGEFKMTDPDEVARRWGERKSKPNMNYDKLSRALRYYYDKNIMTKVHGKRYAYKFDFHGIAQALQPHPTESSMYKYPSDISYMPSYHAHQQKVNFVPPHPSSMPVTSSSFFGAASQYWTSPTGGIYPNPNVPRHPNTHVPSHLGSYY
Outline: (§1)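 The binding signal reported is, for every hexamer, its read frequency for a factor over its read frequency for the tag-only sample. Reads came from pools of yeast-expressed, GST-fused human transcription factors on glutathione beads, barcoded with DNA and mixed with that sample, which were incubated with 200 nmole of a random double-stranded 16-mer DNA library in Tris/NaCl/DTT/glycerol buffer at room temperature for 30 min. After washing, the pools were crosslinked with 0.1% formaldehyde, proximity-ligated with BsaI/T4 ligase for 1 h at 37 °C, PCR-amplified and sequenced on an Illumina NextSeq500.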

ELK1 = molecular target: T2, ELK1 (Homo sapiens, UniProt P19419 1-428)
T2 sequence: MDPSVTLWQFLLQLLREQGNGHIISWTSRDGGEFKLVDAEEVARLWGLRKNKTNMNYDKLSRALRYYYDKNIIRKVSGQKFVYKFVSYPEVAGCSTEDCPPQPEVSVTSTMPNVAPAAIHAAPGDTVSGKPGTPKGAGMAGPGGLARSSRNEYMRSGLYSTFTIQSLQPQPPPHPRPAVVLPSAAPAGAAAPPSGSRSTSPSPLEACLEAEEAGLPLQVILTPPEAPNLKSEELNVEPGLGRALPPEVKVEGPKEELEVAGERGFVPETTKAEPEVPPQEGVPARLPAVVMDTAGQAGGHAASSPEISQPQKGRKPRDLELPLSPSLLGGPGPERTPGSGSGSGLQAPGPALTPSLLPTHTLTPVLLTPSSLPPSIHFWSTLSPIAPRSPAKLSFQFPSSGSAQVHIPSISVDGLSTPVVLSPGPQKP
Outline: as §1

GABPA = molecular target: T3, GABPA (Homo sapiens, UniProt Q06546 1-454)
T3 sequence: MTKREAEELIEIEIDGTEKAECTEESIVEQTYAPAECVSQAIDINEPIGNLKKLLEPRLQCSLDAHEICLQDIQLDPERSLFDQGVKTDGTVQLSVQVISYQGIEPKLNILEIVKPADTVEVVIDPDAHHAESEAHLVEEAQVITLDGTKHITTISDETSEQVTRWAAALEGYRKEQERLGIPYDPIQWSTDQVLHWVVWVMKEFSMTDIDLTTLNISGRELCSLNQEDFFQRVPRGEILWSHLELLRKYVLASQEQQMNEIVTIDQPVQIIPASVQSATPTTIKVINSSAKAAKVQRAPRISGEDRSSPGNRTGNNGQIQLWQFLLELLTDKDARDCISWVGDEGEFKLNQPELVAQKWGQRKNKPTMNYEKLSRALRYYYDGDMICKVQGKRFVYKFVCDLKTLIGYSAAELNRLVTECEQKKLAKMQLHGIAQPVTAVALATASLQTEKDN
Outline: as §1

ERG = molecular target: T4, ERG (Homo sapiens, UniProt P11308 1-479)
T4 sequence: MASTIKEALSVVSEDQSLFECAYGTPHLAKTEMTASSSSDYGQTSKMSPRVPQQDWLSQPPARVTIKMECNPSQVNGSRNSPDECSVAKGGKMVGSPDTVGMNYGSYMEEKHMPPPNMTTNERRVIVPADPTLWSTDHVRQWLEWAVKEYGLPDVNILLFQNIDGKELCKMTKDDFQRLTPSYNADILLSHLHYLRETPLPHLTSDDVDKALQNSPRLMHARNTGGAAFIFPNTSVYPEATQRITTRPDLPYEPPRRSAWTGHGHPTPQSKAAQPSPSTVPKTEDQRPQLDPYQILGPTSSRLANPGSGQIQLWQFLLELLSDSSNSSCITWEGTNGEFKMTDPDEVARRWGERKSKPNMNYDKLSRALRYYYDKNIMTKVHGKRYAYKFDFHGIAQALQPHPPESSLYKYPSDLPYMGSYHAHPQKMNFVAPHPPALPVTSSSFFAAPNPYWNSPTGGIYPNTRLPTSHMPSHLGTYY
Outline: as §1

ELF1 = ELF1 (Homo sapiens, UniProt P32519 1-619)
Outline: as §1

EHF = molecular target: T5, EHF (Homo sapiens, UniProt Q9NZC4 1-300)
T5 sequence: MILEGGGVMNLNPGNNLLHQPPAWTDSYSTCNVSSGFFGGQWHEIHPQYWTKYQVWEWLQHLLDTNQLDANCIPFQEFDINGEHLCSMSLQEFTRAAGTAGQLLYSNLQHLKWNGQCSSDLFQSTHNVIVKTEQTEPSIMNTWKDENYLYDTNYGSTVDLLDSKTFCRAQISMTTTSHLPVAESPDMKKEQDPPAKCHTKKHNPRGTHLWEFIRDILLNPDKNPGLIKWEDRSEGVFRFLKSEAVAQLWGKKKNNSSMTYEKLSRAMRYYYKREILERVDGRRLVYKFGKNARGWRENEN
Outline: as §1

SPI1 = SPI1 (Homo sapiens, UniProt P17947 1-270)
Outline: as §1

SPIB = SPIB (Homo sapiens, UniProt Q01892 1-262)
Outline: as §1

ELK3 = molecular target: T6, ELK3 (Homo sapiens, UniProt P41970 1-407)
T6 sequence: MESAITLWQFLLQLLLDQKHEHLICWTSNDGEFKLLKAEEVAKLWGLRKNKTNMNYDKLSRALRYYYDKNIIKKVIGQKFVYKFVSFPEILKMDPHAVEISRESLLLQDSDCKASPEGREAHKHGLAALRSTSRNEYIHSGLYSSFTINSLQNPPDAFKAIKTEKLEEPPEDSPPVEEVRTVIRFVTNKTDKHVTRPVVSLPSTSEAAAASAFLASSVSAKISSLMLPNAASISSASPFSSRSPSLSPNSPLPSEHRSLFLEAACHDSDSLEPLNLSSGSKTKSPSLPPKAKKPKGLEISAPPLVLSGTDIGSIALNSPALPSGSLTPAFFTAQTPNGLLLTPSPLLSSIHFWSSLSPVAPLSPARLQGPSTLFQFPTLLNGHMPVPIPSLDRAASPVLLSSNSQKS
Outline: as §1

Sequence of ELF1 (P32519 whole entry): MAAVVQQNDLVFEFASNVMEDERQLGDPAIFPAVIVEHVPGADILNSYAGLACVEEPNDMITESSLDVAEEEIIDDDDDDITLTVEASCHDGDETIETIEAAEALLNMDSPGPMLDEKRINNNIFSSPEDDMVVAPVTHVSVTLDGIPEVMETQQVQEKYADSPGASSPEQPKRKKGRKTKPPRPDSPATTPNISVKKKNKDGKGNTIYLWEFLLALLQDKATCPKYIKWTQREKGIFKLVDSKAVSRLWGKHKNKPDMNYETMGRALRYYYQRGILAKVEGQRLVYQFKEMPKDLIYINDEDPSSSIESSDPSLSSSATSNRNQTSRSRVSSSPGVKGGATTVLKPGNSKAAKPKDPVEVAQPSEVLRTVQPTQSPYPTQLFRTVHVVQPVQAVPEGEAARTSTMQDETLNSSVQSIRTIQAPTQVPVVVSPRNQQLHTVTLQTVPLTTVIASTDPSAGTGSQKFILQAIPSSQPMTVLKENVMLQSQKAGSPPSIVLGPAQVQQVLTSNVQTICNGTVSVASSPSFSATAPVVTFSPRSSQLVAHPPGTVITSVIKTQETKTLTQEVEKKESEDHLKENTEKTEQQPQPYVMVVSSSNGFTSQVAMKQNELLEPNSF
Sequence of SPIB (Q01892 whole entry): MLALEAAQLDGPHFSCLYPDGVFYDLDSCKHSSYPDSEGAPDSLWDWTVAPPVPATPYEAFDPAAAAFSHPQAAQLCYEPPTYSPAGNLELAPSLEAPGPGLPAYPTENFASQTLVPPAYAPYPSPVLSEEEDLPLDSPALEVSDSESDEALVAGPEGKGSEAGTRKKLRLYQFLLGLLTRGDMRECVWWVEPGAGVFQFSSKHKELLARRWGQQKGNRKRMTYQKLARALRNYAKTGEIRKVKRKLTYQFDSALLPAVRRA

For ACCCTA, the binding signal (FLI1) was 1.19 fold enrichment (6-mer frequency, TF over GST control), the binding signal (ELK1) was 1.36 fold enrichment (6-mer frequency, TF over GST control) and the binding signal (GABPA) was 1.25 fold enrichment (6-mer frequency, TF over GST control). The binding signal (ERG) was 1.18 fold enrichment (6-mer frequency, TF over GST control), the binding signal (ELF1) was 1.32 fold enrichment (6-mer frequency, TF over GST control) and the binding signal (EHF) was 1.09 fold enrichment (6-mer frequency, TF over GST control). For the same sequence, the binding signal (SPI1) was 1.19 fold enrichment (6-mer frequency, TF over GST control), the binding signal (SPIB) was 1.16 fold enrichment (6-mer frequency, TF over GST control) and the binding signal (ELK3) was 1.29 fold enrichment (6-mer frequency, TF over GST control).

For CACTTA, the binding signal (FLI1) was 1.17 fold enrichment (6-mer frequency, TF over GST control), the binding signal (ELK1) was 1.24 fold enrichment (6-mer frequency, TF over GST control) and the binding signal (GABPA) was 1.25 fold enrichment (6-mer frequency, TF over GST control). For the same sequence, the binding signal (ERG) was 1.22 fold enrichment (6-mer frequency, TF over GST control), the binding signal (ELF1) was 1.27 fold enrichment (6-mer frequency, TF over GST control) and the binding signal (EHF) was 1.18 fold enrichment (6-mer frequency, TF over GST control). For the same sequence, the binding signal (SPI1) was 1.21 fold enrichment (6-mer frequency, TF over GST control), the binding signal (SPIB) was 1.19 fold enrichment (6-mer frequency, TF over GST control) and the binding signal (ELK3) was 1.2 fold enrichment (6-mer frequency, TF over GST control).

In the case of TCTCAC, the binding signal (FLI1) is reported as 1.45 fold enrichment (6-mer frequency, TF over GST control), the binding signal (ELK1) is reported as 1.45 fold enrichment (6-mer frequency, TF over GST control) and the binding signal (GABPA) is reported as 1.43 fold enrichment (6-mer frequency, TF over GST control). The binding signal (ERG) was 1.41 fold enrichment (6-mer frequency, TF over GST control), the binding signal (ELF1) was 1.39 fold enrichment (6-mer frequency, TF over GST control) and the binding signal (EHF) was 1.39 fold enrichment (6-mer frequency, TF over GST control). For the same sequence, the binding signal (SPI1) was 1.36 fold enrichment (6-mer frequency, TF over GST control), the binding signal (SPIB) was 1.48 fold enrichment (6-mer frequency, TF over GST control) and the binding signal (ELK3) was 1.58 fold enrichment (6-mer frequency, TF over GST control).

For AAGCCT, the binding signal (FLI1) was 1.21 fold enrichment (6-mer frequency, TF over GST control), the binding signal (ELK1) was 1.22 fold enrichment (6-mer frequency, TF over GST control) and the binding signal (GABPA) was 1.24 fold enrichment (6-mer frequency, TF over GST control). The binding signal (ERG) was 1.21 fold enrichment (6-mer frequency, TF over GST control), the binding signal (ELF1) was 1.25 fold enrichment (6-mer frequency, TF over GST control) and the binding signal (EHF) was 1.16 fold enrichment (6-mer frequency, TF over GST control). For the same sequence, the binding signal (SPI1) was 1.14 fold enrichment (6-mer frequency, TF over GST control), the binding signal (SPIB) was 1.22 fold enrichment (6-mer frequency, TF over GST control) and the binding signal (ELK3) was 1.25 fold enrichment (6-mer frequency, TF over GST control).
